The list is not random: actives were taken first. Their share in the collection is about 3.5%.
KCNK9 inh: KCNK9 potassium channel inhibitors, primary screen, HEK293 cells, thallium flux; Potassium channel subfamily K member 9 (Homo sapiens), Q9NPC2; FluxOR thallium flux fluorescence; active compounds read low; B-score at 10 µM; 310,000 tested, 1.2% active;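 active means ratio B-score over 3 SD below the library mean, with starting fluorescence within 5 SD of its mean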;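 further: negative B-score means less thallium flux so channel inhibition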
ANO1 activ: TMEM16A chloride channel activators or potentiators, primary screen, cell-based, HTS; AID 623877, 2012; 340,000 tested, 0.3% active; Anoctamin-1 (Mus musculus), Q8BHY3; HEK293 TMEM16A/YFP-H148Q/I152L, iodide quench fluorescence; active compounds read low; B-score at 10 µM;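 active means fluorescence-ratio B-score plate-corrected deviation score at least 3 library SD below zero, with starting fluorescence score within 5 deviations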;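 further: channel opened by trigger with iodide after compound preincubation; score built on the fluorescence ratio of max minus min over baseline; more negative score means more quench and so TMEM16A activation or potentiation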
Target sequence (Q8BHY3 whole entry, looked up): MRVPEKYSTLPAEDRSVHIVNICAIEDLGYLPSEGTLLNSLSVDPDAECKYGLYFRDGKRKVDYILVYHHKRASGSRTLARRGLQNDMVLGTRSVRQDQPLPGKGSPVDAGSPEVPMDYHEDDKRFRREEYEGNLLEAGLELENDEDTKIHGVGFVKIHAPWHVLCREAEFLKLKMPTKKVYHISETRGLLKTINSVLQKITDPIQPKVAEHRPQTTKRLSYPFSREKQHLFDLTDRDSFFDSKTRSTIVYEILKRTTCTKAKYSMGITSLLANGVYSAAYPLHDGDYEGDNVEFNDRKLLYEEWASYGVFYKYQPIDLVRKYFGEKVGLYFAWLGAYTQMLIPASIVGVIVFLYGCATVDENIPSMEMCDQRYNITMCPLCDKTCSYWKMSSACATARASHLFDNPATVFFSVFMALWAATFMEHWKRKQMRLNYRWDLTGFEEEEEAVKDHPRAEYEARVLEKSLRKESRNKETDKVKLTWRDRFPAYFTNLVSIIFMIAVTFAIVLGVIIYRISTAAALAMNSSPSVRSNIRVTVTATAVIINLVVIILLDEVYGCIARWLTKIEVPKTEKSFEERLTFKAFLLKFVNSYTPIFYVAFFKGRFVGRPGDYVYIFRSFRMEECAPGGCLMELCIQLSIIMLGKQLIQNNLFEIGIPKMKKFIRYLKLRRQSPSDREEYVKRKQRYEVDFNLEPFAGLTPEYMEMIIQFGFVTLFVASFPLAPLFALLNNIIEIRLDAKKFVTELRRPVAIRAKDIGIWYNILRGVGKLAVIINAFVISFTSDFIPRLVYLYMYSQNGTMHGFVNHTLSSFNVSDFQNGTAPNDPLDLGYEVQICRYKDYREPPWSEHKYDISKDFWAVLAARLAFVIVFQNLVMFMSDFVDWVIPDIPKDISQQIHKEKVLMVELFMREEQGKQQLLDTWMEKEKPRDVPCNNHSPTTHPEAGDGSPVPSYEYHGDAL
KCNK3 inh: human KCNK3 channel inhibitors, primary screen, CHO cells, FluxOR thallium flux, B-score | FluxOR fluorescence; active compounds read low | AID 602410, 2012 | 340,000 tested, 0.84% active | B-score at 10 µM;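 active means B-score under library mean minus 4 SD, starting fluorescence ratio at most library mean plus 5 SD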;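 further: more negative B-score means stronger inhibition of thallium flux through KCNK3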
TMEM16A inh: TMEM16A chloride channel inhibitors, primary screen, cell-based, HTS; Anoctamin-1 (Mus musculus), Q8BHY3; HEK293 TMEM16A/YFP iodide influx fluorescence, ionomycin; normalized B-score (activity score, 25-100; higher = stronger inhibition) at 10 µM; 310,000 tested, 1.2% active;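 active means ratio plate-corrected score three or more library SD toward inhibition, starting fluorescence score within five deviations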;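 further: score derived from kinetic fluorescence span divided by baseline fluorescence per well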
Kir21 block: inhibitors of mouse Kir2.1 inward-rectifier potassium channel | 310,000 tested, 0.85% active | HEK293-Kir2.1, FluxOR thallium flux fluorescence; active compounds read low | B-score at 10 µM | Inward rectifier potassium channel 2 (Mus musculus), P35561;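 active means fluorescence ratio B-score at or below minus 3 SD of library scores, with starting-brightness B-score within 2 SD, cut at about -4.2 in these data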;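 further: channel flux triggered by added potassium and thallium sulfate stimulus; B-score of peak minus minimum fluorescence over baseline after thallium stimulus; more negative B-score means stronger Kir2.1 block with less thallium influx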
The depositor's hits bear a star; i = inactive; / = no result given; ! = a repeat was not active.

SMILES	KCNK9 inh	ANO1 activ	KCNK3 inh	TMEM16A inh	Kir21 block
NC(=O)c1cnccc1C=Cc1ccccc1	/	i	i	/	/
COc1ccc(C#Cc2ccc3c(c2)c(=O)c2ccccc2n3C)cc1	-7.4*	i	i	i	-0.3
COc1ccccc1NS(=O)(=O)c1cc(NC(=O)c2ccncc2)ccc1N1CCCC1	i	i	i	i	-0.71
COc1ccccc1NC(=O)COc1cccc(-n2cnnn2)c1	i	i	i	i	0.7
Cc1cc2c(NCc3ccccc3)ncnc2s1	i	i	i	i	-0.18
Cc1ccc(O)c(-c2cc(C(=O)NCc3ccc4c(c3)OCO4)[nH]n2)c1	i	i	i	i	-0.21
Cc1cc(C)c(C)c(S(=O)(=O)NC2CCN(Cc3ccccc3)CC2)c1C	i	i	i	i	-1.2
Cc1ccc(S(=O)(=O)N2CCC[C@H]2C(=O)OCC(=O)c2ccc3c(c2)NC(=O)CO3)cc1	i	i	i	25*	-2.4
CCOC(=O)c1cccc(-n2c(C)cc(C=O)c2C)c1	i	i	i	i	-0.12
c1csc(CCNc2ncnc3sc4c(c23)CCC4)c1	i	i	-8.7*	i	0.77
COc1ccc2c(c1)CCCN2C(N)=Nc1ccc(Cl)cc1	i	i	i	i	-7.6*
c1ccc(-c2nc(N3CCCCC3)nc3ccccc23)cc1	i	i	i	i	0.05
O=C(Cc1coc2cc3c(cc12)CCC3)NC1CCCCCCC1	i	i	i	i	1.7
CCOc1ccc(C(=S)NC2CCCCC2)cc1OCC	i	-6.5*	i	i	0.33
Cc1[nH]n(-c2ccc(Cl)cc2)c(=O)c1/C=N/c1nnc(-c2ccccc2)s1	i	i	i	25*	0.13
O=C(c1nc2n(n1)C(c1ccc(Cl)cc1)C=C(c1ccccc1)N2)N1CCOCC1 (configuration not stated)	-6.8*	i	i	i	-4.6
COc1cc(OC)cc(C(=O)N[C@H](C(=O)Nc2nc(-c3cc(OC)ccc3OC)cs2)C(C)C)c1	i	i	i	i	1
O=C(NCc1cccnc1)Nc1cccc(F)c1	-7.8*	i	i	i	0.84
CCOc1cc2c(cc1OCC)CN(C(=O)c1cccc(S(=O)(=O)N3CCCC3)c1)CC2	/	i	-9.9*	/	/
Cc1cc2c(=Cc3ccc(N(C)C)cc3)c3ccccc3n2[n+]1C	/	i	-10*	/	/
CCS(=O)(=O)C1=NN2C(=N)/C(=C\c3ccc(OC(=O)c4ccco4)c(Br)c3)C(=O)N=C2S1	i	/	/	i	-6.1*
Cc1ccc(C)c(S(=O)(=O)N2CCCOC2CNC(=O)C(=O)NCc2ccccn2)c1 (configuration not stated)	i	i	i	i	-1.9
Cc1noc(C)c1COc1ccccc1C(=O)NNC(=O)c1ccccc1F	/	i	i	/	/
CC(NC(=O)Nc1nnc(C(F)(F)F)s1)(C(F)(F)F)C(F)(F)F	i	i	i	100*	1.2
C=CCOC(=O)c1cn(CC)c2nc(C)ccc2c1=O	i	i	i	i	0.06
SMILES	KCNK9 inh	ANO1 activ	KCNK3 inh	TMEM16A inh	Kir21 block
CCOc1ccccc1Cn1c(=O)oc2ccc(C)cc21	/	i	i	i	/
O=C(NCc1ccco1)c1ccc(S(=O)(=O)N2CCCc3ccccc32)cc1	-6.9*	i	i	i	-0.99
C[C@H](CO)N1C[C@H](C)[C@@H](CN(C)S(=O)(=O)c2ccccc2)Oc2c(NC(=O)NC3CCCCC3)cccc2C1=O	/	i	i	/	/
CC(NC(=O)/C(C#N)=C/c1ccc(Cl)c([N+](=O)[O-])c1)c1ccccc1 (configuration not stated)	i	/	/	i	-5.5*
COc1ccc(C(=O)N2CCN(c3nc(C4CC4)nc4sc(C)c(C)c34)CC2)cc1	i	i	i	i	0.74
COc1ccc(/C=N/n2cncn2)cc1Cn1nc(C)c([N+](=O)[O-])c1C	i	i	i	i	-1.2
Nc1ncnc2c1nc(Br)n2[C@@H]1O[C@@H]2COP(=O)(O)O[C@H]2[C@H]1O	i	i	i	i	0.02
COc1ccccc1N1CCN(C(=S)NC(=O)/C=C/c2ccccc2)CC1	i	i	i	i	0.05
O=C(C1CCN(C2CCN(CC3CC=CCC3)CC2)CC1)N1CCOCC1 (configuration not stated)	i	i	i	i	0.98
CC(C)(C)c1ccc(C(=O)NCC(=O)N/N=C/c2ccccc2OCC(=O)O)cc1	i	i	i	i	-0.08
O=C1CSC(c2ccccc2[N+](=O)[O-])N1c1ccccc1 (configuration not stated)	i	i	i	i	-4.5*
COc1ccc(C)cc1NS(=O)(=O)c1ccc2c(c1)N(C)CCO2	i	i	i	i	-5.6*
O=C(NCc1cccnc1)c1ccc(COc2ccccc2Br)cc1	i	i	i	i	1.4
CCOC(=O)C1=C(COC(=O)c2ccc(OC)c(OC)c2OC)NC(=O)NC1C (configuration not stated)	i	i	i	i	-0.85
N#Cc1c(N)sc2c1CCN(CCc1ccccc1)C2	i	i	i	25*	-3.3
COc1ccc(C2C(C#N)=C(N)Oc3c2sc2nc(C)cc(C)c32)cc1 (configuration not stated)	i	-7.1*	i	i	-1.7
OCC1OCOC2C(CO)OCOC12 (configuration not stated)	/	i	i	/	/
O=C(O)c1csc(N/N=C/c2ccc(Br)cc2)n1	i	i	i	/	0.44
O=C(CCC(=O)N1CCOc2ccc(Cl)cc21)NCCCN1CCN(c2ccccc2F)CC1	i	i	i	i	-2
C[C@@H](CN1C2=NC[C@H](Cc3ccccc3)N2C[C@H]1Cc1ccc(O)cc1)NC(=O)CCC1CCCCC1	i	i	i	i	-4.5*
O=c1cc(CN2CCc3ccccc32)c2ccc(O)cc2o1	i	i	i	i	2.3
